# Results published in ChEMBL document CHEMBL1961873, “Compounds: GSK PKIS; Assays: Nanosyn kinase panel” (2012).
# How the values were obtained:
# [1] = molecular target: Sphingosine kinase 1 (Homo sapiens) (UniProt Q9NYA1); conditions: at 1 µM;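 further: mean SPHK1 inhibition value reported from the GSK PKIS kinase panel screen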
# [2] = molecular target: T1, Sphingosine kinase 2 (Homo sapiens) (UniProt Q9NRA0); conditions: at 0.1 µM
# T1 sequence (whole entry): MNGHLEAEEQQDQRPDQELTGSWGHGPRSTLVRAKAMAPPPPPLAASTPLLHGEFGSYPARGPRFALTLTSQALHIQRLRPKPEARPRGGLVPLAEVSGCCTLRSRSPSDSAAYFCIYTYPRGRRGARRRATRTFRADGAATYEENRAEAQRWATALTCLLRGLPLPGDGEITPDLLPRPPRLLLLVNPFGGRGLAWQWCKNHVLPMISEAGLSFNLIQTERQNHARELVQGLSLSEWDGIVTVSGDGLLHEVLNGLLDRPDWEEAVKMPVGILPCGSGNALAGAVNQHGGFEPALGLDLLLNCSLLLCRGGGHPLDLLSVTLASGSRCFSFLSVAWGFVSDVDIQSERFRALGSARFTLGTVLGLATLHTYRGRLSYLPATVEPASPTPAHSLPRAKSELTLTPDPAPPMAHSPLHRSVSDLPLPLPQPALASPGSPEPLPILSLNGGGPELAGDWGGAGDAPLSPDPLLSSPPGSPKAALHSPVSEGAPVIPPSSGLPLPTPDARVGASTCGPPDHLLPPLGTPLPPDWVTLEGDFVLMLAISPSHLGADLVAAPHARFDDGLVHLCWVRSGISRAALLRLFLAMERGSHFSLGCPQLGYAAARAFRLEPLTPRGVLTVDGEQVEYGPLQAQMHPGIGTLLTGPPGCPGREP
# [3] = molecular target: T1, Sphingosine kinase 2 (Homo sapiens); conditions: at 1 µM
# [4] = molecular target: Casein kinase II subunit alpha (Homo sapiens) (UniProt P68400); conditions: at 0.1 µM
# [5] = molecular target: Casein kinase II subunit alpha (Homo sapiens) (UniProt P68400); conditions: at 1 µM
# [6] = molecular target: T2, Inhibitor of nuclear factor kappa-B kinase subunit alpha (Homo sapiens) (UniProt O15111); conditions: at 0.1 µM
# T2 sequence (whole entry): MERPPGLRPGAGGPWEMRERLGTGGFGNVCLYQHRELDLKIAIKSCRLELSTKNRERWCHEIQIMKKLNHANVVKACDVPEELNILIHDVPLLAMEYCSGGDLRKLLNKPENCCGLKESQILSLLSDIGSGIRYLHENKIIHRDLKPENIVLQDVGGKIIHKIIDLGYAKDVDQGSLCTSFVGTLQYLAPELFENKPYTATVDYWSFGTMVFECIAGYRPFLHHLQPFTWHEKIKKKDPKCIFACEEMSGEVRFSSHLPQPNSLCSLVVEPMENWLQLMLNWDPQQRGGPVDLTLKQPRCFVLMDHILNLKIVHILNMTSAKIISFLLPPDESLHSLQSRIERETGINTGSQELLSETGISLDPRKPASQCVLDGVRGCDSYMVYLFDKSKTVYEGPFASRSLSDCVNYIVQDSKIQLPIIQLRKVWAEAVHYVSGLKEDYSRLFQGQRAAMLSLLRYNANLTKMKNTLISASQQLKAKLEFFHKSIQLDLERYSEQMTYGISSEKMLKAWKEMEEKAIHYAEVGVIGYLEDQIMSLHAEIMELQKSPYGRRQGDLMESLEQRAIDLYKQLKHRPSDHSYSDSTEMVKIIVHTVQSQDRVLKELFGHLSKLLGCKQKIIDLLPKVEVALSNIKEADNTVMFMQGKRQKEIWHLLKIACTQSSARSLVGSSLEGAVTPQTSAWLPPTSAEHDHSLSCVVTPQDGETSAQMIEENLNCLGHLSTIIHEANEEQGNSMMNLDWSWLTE
# [7] = molecular target: T2, Inhibitor of nuclear factor kappa-B kinase subunit alpha (Homo sapiens); conditions: at 1 µM
# [8] = molecular target: T3, Inhibitor of nuclear factor kappa-B kinase subunit beta (Homo sapiens) (UniProt O14920); conditions: at 0.1 µM
# T3 sequence (whole entry): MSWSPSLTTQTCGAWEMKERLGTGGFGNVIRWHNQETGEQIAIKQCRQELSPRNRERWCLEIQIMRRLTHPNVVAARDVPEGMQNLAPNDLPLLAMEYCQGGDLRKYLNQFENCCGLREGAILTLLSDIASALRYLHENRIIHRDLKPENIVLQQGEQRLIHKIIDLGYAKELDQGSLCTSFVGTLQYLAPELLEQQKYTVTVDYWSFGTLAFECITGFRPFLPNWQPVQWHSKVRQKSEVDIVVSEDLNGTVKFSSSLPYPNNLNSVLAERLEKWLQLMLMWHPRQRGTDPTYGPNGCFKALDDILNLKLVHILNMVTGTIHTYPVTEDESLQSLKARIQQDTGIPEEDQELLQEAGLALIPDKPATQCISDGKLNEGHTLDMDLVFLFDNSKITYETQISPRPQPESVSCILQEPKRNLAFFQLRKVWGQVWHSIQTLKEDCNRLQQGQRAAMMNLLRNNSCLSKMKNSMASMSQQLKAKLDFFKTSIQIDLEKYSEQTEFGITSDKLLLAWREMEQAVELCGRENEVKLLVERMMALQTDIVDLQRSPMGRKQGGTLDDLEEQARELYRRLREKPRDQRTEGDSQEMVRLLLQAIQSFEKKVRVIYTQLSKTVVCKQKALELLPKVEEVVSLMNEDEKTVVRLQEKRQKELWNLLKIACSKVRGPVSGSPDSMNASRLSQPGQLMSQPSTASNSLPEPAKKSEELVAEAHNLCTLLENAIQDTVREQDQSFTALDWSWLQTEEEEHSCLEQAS
# [9] = molecular target: T3, Inhibitor of nuclear factor kappa-B kinase subunit beta (Homo sapiens); conditions: at 1 µM
# [10] = molecular target: T4, Inhibitor of nuclear factor kappa-B kinase subunit epsilon (Homo sapiens) (UniProt Q14164); conditions: at 0.1 µM
# T4 sequence (whole entry): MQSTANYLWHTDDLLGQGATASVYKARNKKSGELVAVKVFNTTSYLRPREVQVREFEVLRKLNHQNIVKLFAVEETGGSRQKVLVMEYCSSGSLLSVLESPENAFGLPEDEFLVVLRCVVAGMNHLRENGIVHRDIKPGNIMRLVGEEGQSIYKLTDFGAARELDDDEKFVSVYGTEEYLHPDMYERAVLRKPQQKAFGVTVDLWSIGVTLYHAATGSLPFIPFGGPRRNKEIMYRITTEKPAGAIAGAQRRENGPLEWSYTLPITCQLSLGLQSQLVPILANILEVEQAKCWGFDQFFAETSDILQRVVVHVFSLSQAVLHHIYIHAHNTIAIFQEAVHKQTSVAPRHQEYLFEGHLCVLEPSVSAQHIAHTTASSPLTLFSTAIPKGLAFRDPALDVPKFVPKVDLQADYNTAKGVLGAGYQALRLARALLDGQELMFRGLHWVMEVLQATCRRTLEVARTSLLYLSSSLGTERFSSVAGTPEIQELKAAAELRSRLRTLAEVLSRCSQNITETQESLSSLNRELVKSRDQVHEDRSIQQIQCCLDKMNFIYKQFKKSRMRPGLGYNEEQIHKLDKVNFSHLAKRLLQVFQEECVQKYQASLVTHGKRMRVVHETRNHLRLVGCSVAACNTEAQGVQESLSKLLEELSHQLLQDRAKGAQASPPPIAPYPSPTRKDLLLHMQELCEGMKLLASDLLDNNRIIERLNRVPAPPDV
# [11] = molecular target: T4, Inhibitor of nuclear factor kappa-B kinase subunit epsilon (Homo sapiens); conditions: at 1 µM
# [12] = molecular target: T5, Serine/threonine-protein kinase Nek1 (Homo sapiens) (UniProt Q96PY6); conditions: at 0.1 µM
# T5 sequence (whole entry): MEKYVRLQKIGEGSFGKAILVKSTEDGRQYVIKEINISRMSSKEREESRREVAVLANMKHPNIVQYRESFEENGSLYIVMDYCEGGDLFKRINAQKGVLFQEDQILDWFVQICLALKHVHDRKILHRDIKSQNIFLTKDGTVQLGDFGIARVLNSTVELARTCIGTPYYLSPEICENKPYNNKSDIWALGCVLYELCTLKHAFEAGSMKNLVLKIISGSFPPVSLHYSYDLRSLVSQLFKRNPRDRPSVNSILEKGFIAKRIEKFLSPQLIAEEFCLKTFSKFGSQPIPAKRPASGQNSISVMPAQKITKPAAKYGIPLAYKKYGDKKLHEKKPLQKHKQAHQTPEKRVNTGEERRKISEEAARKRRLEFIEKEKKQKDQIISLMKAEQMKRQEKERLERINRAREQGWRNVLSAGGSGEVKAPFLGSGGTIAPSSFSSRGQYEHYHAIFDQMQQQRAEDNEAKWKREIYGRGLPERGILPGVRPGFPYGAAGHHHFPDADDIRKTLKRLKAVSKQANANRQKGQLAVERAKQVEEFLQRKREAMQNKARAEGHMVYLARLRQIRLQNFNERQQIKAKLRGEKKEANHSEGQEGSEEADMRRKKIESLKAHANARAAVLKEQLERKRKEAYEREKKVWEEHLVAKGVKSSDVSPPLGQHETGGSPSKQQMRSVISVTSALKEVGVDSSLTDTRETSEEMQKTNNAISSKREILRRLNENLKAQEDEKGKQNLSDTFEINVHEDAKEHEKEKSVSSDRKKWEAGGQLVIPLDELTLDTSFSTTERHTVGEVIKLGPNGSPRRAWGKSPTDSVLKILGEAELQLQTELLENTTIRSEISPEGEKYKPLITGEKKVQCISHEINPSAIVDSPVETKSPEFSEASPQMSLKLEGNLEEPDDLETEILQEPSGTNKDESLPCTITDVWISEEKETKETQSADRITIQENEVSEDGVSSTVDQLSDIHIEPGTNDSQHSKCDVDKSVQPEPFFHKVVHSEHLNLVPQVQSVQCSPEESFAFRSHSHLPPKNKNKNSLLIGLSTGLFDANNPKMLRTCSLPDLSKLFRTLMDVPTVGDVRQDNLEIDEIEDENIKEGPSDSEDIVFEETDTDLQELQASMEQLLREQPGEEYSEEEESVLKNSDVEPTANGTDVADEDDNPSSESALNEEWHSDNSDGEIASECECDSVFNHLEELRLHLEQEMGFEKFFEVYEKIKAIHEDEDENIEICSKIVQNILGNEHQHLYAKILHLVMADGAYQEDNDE
# [13] = molecular target: T5, Serine/threonine-protein kinase Nek1 (Homo sapiens); conditions: at 1 µM
# [14] = molecular target: T6, Serine/threonine-protein kinase Nek2 (Homo sapiens) (UniProt P51955); conditions: at 0.1 µM
# T6 sequence (whole entry): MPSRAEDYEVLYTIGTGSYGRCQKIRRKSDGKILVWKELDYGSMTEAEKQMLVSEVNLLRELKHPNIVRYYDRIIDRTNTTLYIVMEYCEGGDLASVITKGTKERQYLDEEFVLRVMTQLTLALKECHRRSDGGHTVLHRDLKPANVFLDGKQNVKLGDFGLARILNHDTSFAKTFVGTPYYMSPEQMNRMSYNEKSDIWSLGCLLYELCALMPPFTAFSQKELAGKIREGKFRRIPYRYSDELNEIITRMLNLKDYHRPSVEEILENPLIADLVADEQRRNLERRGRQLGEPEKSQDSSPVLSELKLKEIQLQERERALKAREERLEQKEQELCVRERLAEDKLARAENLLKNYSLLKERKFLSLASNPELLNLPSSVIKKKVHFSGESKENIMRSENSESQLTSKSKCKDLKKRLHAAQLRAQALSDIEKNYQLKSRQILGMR
# [15] = molecular target: T6, Serine/threonine-protein kinase Nek2 (Homo sapiens); conditions: at 1 µM
# [16] = molecular target: Serine/threonine-protein kinase Nek6 (Homo sapiens) (UniProt Q9HC98); conditions: at 0.1 µM
# [17] = molecular target: Serine/threonine-protein kinase Nek6 (Homo sapiens) (UniProt Q9HC98); conditions: at 1 µM
# [18] = molecular target: Serine/threonine-protein kinase Nek7 (Homo sapiens) (UniProt Q8TDX7); conditions: at 0.1 µM
# [19] = molecular target: Serine/threonine-protein kinase Nek7 (Homo sapiens) (UniProt Q8TDX7); conditions: at 1 µM
# [20] = molecular target: T7, Serine/threonine-protein kinase Nek9 (Homo sapiens) (UniProt Q8TD19); conditions: at 0.1 µM;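 further: reported value is the mean percent inhibition of NEK9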
# T7 sequence (whole entry): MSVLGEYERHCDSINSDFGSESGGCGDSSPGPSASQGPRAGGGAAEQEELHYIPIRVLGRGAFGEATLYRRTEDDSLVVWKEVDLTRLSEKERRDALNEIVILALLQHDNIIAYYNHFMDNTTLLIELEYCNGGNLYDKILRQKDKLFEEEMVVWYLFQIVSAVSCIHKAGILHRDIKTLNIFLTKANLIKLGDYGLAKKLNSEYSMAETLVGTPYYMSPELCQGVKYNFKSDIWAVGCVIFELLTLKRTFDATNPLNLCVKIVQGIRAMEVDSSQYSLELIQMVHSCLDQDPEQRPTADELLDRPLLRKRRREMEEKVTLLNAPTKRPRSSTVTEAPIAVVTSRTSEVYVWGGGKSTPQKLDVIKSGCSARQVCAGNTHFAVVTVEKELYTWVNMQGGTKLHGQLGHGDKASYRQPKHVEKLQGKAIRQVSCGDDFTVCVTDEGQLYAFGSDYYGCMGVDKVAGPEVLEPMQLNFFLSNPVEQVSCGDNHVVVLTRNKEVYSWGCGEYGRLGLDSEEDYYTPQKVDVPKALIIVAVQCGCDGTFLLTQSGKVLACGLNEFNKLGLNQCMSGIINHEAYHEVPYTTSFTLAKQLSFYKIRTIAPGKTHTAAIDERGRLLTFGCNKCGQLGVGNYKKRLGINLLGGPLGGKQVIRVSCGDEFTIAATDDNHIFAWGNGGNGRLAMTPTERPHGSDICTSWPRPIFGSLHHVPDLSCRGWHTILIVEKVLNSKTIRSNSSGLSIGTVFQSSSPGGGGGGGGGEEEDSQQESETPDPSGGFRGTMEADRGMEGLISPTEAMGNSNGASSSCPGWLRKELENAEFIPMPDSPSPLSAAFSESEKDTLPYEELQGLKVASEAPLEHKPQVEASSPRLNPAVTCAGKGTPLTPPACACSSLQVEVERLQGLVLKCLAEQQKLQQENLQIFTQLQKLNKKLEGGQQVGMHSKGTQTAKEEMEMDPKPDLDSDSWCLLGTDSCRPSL
# Chain of Serine/threonine-protein kinase Nek7 (Homo sapiens) (Q8TDX7 whole entry, looked up): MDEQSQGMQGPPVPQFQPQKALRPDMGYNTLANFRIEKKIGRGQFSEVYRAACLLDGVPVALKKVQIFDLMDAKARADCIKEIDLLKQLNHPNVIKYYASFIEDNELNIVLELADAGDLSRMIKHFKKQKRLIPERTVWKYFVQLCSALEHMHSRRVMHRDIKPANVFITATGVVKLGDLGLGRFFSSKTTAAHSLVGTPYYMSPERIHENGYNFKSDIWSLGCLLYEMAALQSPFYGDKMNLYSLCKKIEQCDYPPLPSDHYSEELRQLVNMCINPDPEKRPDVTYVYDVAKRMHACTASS
# Chain of Serine/threonine-protein kinase Nek6 (Homo sapiens) (Q9HC98 whole entry): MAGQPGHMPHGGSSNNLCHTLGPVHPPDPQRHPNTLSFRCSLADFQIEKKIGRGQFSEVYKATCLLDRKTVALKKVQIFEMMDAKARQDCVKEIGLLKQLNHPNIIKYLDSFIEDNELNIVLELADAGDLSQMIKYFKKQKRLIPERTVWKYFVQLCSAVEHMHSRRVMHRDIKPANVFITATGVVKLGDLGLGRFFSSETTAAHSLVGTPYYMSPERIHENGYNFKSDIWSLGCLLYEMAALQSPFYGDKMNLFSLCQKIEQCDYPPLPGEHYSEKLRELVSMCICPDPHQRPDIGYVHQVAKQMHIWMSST
# Chain of Casein kinase II subunit alpha (Homo sapiens) (P68400 whole entry, looked up): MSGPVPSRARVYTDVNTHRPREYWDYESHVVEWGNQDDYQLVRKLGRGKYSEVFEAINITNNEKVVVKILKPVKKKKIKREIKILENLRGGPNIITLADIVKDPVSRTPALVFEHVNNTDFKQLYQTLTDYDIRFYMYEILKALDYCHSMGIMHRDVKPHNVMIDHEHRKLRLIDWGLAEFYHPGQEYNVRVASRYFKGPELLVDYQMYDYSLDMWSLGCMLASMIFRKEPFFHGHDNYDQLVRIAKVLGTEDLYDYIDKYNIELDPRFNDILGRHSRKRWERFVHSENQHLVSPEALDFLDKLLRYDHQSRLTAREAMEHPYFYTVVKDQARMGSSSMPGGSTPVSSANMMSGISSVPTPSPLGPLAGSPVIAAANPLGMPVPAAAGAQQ
# Chain of Sphingosine kinase 1 (Homo sapiens) (Q9NYA1 whole entry): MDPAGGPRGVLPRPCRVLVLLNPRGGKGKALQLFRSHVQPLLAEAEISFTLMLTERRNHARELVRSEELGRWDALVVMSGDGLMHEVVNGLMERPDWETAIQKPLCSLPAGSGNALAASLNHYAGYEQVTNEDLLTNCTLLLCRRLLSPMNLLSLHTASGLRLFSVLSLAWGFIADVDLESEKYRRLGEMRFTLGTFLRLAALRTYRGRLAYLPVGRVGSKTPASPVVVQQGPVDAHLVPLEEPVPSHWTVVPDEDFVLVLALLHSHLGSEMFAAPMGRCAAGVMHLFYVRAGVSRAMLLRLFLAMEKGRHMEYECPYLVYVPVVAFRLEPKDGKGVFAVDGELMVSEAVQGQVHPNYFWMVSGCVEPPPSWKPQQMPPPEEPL
compound,measurement,setting,value
COc1cc(N2CCN(C(C)C)CC2)ccc1Nc1nc(Nc2ccc(F)cc2C(=O)NC[C@@H](O)CO)c2cc[nH]c2n1,inhibition,[1],5.85%
same,inhibition,[2],0.95%
same,inhibition,[3],0.89%
same,inhibition,[4],4.77%
same,inhibition,[5],15.7%
same,inhibition,[6],6.97%
same,inhibition,[7],11.1%
same,inhibition,[8],7.85%
same,inhibition,[9],9.5%
same,inhibition,[10],8.4%
same,inhibition,[11],10.3%
same,inhibition,[12],2.75%
same,inhibition,[13],4.63%
same,inhibition,[14],5.32%
same,inhibition,[15],5.19%
same,inhibition,[16],1.82%
same,inhibition,[17],3.84%
same,inhibition,[18],5.49%
same,inhibition,[19],3.45%
same,inhibition,[20],2.99%
